The sample as a whole holds a higher share of hits than the screen did.
BLM helicase inh: inhibitors of human Bloom syndrome helicase BLM | P54132 | recombinant BLM DNA unwinding, fluorescence dequenching | Potency, µM (top dose mostly 56.1 µM), for inactives: at the top dose activity change, negative = inhibition, most hits filed as inhibitors | 350,000 tested, 0.2% active;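 also: plate controls were vehicle for no effect and no enzyme for full effect; nearly all actives have a fitted effect of over 35% in size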
RECQ1 helicase: RECQ1 (human) helicase inhibition; RECQ1 DNA unwinding, red fluorescence kinetic read; Potency, µM (top dose mostly 57.3 µM), without a hit: at the top dose activity, negative = inhibition, most hits filed as inhibitors; 240,000 tested, 0.54% active; P46063;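 also: plate controls were vehicle for no effect and no enzyme for full effect; nearly all actives have a fitted effect of over 30% in size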
Target sequence (P46063 whole entry, looked up): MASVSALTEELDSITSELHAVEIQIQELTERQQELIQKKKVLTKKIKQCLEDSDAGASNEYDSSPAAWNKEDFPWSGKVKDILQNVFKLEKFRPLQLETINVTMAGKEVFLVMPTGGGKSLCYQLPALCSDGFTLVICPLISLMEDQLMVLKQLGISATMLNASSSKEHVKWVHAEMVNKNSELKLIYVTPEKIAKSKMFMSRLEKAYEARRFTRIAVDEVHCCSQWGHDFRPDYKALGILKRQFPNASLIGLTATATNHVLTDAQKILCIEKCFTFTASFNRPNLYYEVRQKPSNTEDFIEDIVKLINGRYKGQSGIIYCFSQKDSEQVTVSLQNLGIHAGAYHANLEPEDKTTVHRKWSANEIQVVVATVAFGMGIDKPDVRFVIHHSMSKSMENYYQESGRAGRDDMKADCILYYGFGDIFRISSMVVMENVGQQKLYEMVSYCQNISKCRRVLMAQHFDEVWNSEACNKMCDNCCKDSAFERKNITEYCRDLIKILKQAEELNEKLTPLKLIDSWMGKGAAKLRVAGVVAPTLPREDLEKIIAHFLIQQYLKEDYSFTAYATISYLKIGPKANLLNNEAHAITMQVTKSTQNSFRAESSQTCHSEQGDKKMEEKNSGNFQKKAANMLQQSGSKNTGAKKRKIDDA
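50 nM RECQ1T1 preincubated 15 min with compound in Tris pH 8.0 buffer with MgCl2, DTT, Tween-20 and 2.5 ug/ml poly(dI-dC); started with 200 nM TAMRA/BHQ-2 forked duplex and 2 mM ATP. Unwinding read as fluorescence (525/598 nm), two reads 2 h apart.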
L3MBTL1 block: L3MBTL1 (human) inhibition | AlphaScreen L3MBTL1–H3K9me1 peptide binding | Potency, µM (series often up to 57.1 µM), for inactives: top-dose activity, negative = inhibition, hits mostly inhibitors | 230,000 tested, 0.66% active | AID 485360; also: nearly all actives have a fitted effect of over 60% in size
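Displacement of a biotinylated histone H3(1-15) peptide monomethylated at Lys9 (75 nM) from L3MBTL1 (50 nM) was measured by AlphaScreen after a 30 min room-temperature compound incubation; cefsulodin titration served as intraplate control.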
JMJD2E inh: JMJD2E (human) inhibition | JMJD2E catalytic domain, FDH-coupled NADH fluorescence (FDH is formaldehyde dehydrogenase) | Potency, µM (doses to about 57.1 µM), inactives show at the top dose activity change, negative = inhibition, most hits filed as inhibitors | 230,000 tested, 1.6% active | AID 2147; active = well fitted inhibition curve with a large enough effect, not every such curve was filed as active; inconclusive = small, poorly fitted or top-dose-only effect, or another doubt; inactive = no such curve, though single readings can be large or run the other way;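 also: 0% = wells with enzyme and -100% = buffer wells without enzyme; nearly all actives have a fitted effect of over 50% in size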
APE1 inh: APE1 (human) endonuclease inhibition | AID 2517 | Potency, µM (doses to about 65.8 µM), inactives show at the highest dose activity change, negative = inhibition, usual class: inhibitors | P27695 | recombinant APE1, TAMRA/BHQ-2 abasic DNA cleavage fluorescence | 350,000 tested, 0.35% active;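 also: plate controls were vehicle for no effect and reference inhibitor for full effect; nearly all actives have a fitted effect of over 55% in size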
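Endonuclease cleavage of a quenched abasic-site DNA duplex (50 nM) by APE1 (0.75 nM) was tracked by TAMRA dequenching. Compounds were preincubated with enzyme 15 min at room temperature; data normalized to buffer-only and DMSO wells plus NSC13755 control.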
GoLoco inh red: inhibitors of human Gai1-RGS12 GoLoco interaction (red fluorophore); 230,000 tested, 0.44% active; Potency, µM (series often up to 61.6 µM), for the others: top-dose activity, negative = inhibition, hits mostly inhibitors; Gai1:RGS12 GoLoco peptide FP, rhodamine, 10 min; P63096; active = well fitted inhibition curve with a large enough effect, not every such curve was filed as active; inactive = no such curve, though single readings can be large or run the other way; also: nearly all actives have a fitted effect of over 30% in size
* hit, by the source's call; i = inactive; ? = inconclusive; . = not tested or not shown; [ ] = dose if it differs, or a comment. Unless noted, calls follow the shape of the dose curve; as a rule, active = well fitted curve in the direction sought with a large enough effect; inconclusive = small, poorly fitted or top-dose-only effect, or another doubt; inactive = no such curve, though single readings can be large; an effect the other way counts as inactive or inconclusive. Unless noted, % is scaled to controls: 0 for no effect and ±100 for the full control effect; potency is read from the fitted curve at half-maximal effect.

SMILES	BLM helicase inh	RECQ1 helicase	L3MBTL1 block	JMJD2E inh	APE1 inh	GoLoco inh red
Nc1nc2c(ncn2[C@@H]2O[C@H](CO)[C@@H](O)[C@@H]2O)c(=[SH+])[nH]1.O=[N+]([O-])c1ccc(O)[c]([Hg])c1	.	.	.	.	.	0.112µM*
Cn1cccc1/C=C1/C(=O)NC(=O)N(Cc2ccc(F)cc2)C1=O	-22.0%	?	.	-10.6%	-9.7%	46.7%
O=C1NC(=O)N(Cc2ccc(F)cc2)C(=O)/C1=C\C=C\c1ccco1	?	28.2µM*	.	-3.1%	?	200.7%
Cc1cccc(CN2CCN(c3ccc(Cl)cc3)CC2)c1	-4.1%	i	-7.0%	22.4µM*	-10.1%	-8.7%
Cc1cc(/C=C2\C(=O)NC(=O)N(c3ccccc3F)C2=O)c(C)n1-c1cc(C(=O)O)cc(C(=O)O)c1	44.2%	.	.	.	10.6µM*	.
Cc1ccc(-n2c(O)c(C=NCc3ccco3)c(=O)[nH]c2=S)cc1C	?	-16.2%	31.6µM*	?	?	62.3%
O=[N+]([O-])c1cc(-c2ccc([As](=O)(O)O)cc2)ccc1[As](=O)(O)O	-3.7%	-4.0%	22.4µM*	-16.1%	?	4.6%[14.2 µM]
O=[N+]([O-])c1cccc(CN2CCN(Cc3ccc(Br)cc3)CC2)c1	-1.7%	i	-18.7%	25.1µM*	14.9%	-2.8%
C[C@]12C=CC(=O)C=C1CC[C@@H]1[C@@H]2CC[C@]2(C)OC(=O)CC[C@@H]12	.	.	.	.	19.0%	.
O=C1NC(=O)C(=Cc2ccc(-c3cc(Cl)ccc3[N+](=O)[O-])o2)C(=O)N1	-15.3%	-8.7%	?	-29.3%	?	34.9%
CCN1C[C@]2(COC)[C@H](O)C[C@H](OC)[C@@]34[C@@H]5C[C@@]6(O)[C@H](OC(=O)c7ccccc7)[C@@H]5[C@@](OC(C)=O)([C@@H]([C@H](OC)[C@H]23)[C@@H]14)[C@@H](O)[C@@H]6OC	.	.	.	.	2.9%	.
CC1=NN(c2ccccc2)C(=O)C1/C=C1\C(=O)NC(=O)N(c2cc(C)cc(C)c2)C1=O (centres undefined)	1.3%	-1.0%	-4.9%	-1.7%	-3.0%	1.3%
COc1ccccc1CN1CCN(Cc2ccc(Cl)cc2)CC1	1.0%	i	-7.8%	20µM*	-0.8%	-1.9%
CC(C)c1nccn1Cc1ccc(Cl)cc1Cl	.	.	.	.	.	-7.9%[14.2 µM]
CC[C@H](C)C(=O)O[C@H]1C[C@H](O)C=C2C=C[C@H](C)[C@H](CC[C@@H](O)C[C@@H](O)CC(=O)O)[C@H]21	-0.5%	i	.	9.0%	-0.2%	1.4%
C=CCOC(=O)COc1cc(C)cc2oc(=O)c3c(c12)CCC3	-0.3%	i	3.3%	?	-3.3%	4.3%
O=C(CSC1c2ccccc2-c2ccccc21)N/N=C/c1ccc(C(=O)O)cc1	2.1%	13.9%	-4.4%	-1.8%	-5.0%	5.0%
CC(C)(C)C(=O)CP(=O)(O)O	.	.	.	.	.	0.0%[14.2 µM]
CCOCCOC(C)=O	.	-21.7%	.	.	-0.1%	28.2µM*
Cn1cccc1/C=C1/C(=O)NC(=S)N(Cc2ccc(F)cc2)C1=O	?	25.1µM*	.	-7.7%	?	39.7%
CC(=O)O[C@@H]1C[C@@]2(C)C(c3ccoc3)C[C@H]3O[C@]32[C@]2(C)C(=O)C(O)=C3C(C)(C)C(=O)C=C[C@]3(C)C12 (some centres undefined)	-8.1%	-1.1%	.	-0.8%	-2.2%	-28.0%
COc1ccc(C(=O)O[C@H]2CC[C@@]3(C)[C@H]4CC[C@H]5[C@]3(C[C@]3(O)[C@H]6CN7C[C@H](C)CC[C@H]7[C@](C)(O)[C@]6(O)[C@H](O)C[C@]53O)O[C@]24O)cc1OC	.	.	.	.	.	8.2%[14.2 µM]
COC1C(O)C(C)O[C@H](OC2CC[C@@]3(C=O)C4CC[C@]5(C)C(C6=CC(=O)OC6)CC[C@@]5(O)C4CC[C@@H]3C2)C1O (some centres undefined)	-8.6%	-4.2%	.	0.1%	-1.4%	0.6%
O=C(N/N=C/c1c(O)n(C2CCCCC2)c(=S)[nH]c1=O)c1ccccc1	-3.8%	.	.	.	-4.0%	.
O=C(O)c1cc[c]([Hg][S]c2ncnc3nc[nH]c23)cc1	.	.	.	.	.	0.631µM*
SMILES	BLM helicase inh	RECQ1 helicase	L3MBTL1 block	JMJD2E inh	APE1 inh	GoLoco inh red
C[n+]1c(-c2ccccc2)c2cc(N)ccc2c2ccc(N)cc21	?	.	.	.	10.6µM*	.
CC1=CC(=O)NP(=O)(Oc2ccc3ccccc3c2)N1 (centres undefined)	-4.7%	i	4.3%	-8.7%	-3.0%	12.6µM*
Cc1cccc(N2C(=O)NC(=O)/C(=C\c3ccc4c(c3)CCCN4Cc3ccccc3)C2=O)c1	-24.0%	31.6µM*	-8.6%	?	10.9%	-35.1%
NP(=O)(OCCCc1ccccc1)Oc1ccc(Cl)cc1 (centres undefined)	-2.6%	.	14.1µM*	.	26.1%	.
Cc1ccc(CN2CCN(Cc3ccccc3F)CC2)cc1	-1.8%	i	-0.2%	12.6µM*	1.0%	0.1%
N#CC(C#N)=Cc1ccc(O)c(O)c1	-9.4%	12.5%	22.4µM*	7.94µM*	?	-4.5%
COC(C)(C)C	.	5.3%	.	.	8.0%	2.8%
CCC12CCN(Cc3ccc(F)cc3)CC1Oc1c(O)cccc12 (centres undefined)	.	.	.	.	19.6%	.
Cn1c[n+](C)cc1C(O)c1ccccc1 (centres undefined)	0.5%	-2.7%	18.5%	?	1.0%	14.1µM*
C[C@@H](O)CN(CCN(C[C@@H](C)O)C[C@@H](C)O)C[C@@H](C)O.O=[N+]([O-])O.[Cu]	.	.	.	.	.	-2.0%[14.2 µM]
CCN=C=NCCCN(C)C	.	.	.	.	.	-0.9%[14.2 µM]
N/C(=N\N=C/c1ccc(-c2ccc(O)c(C(=O)O)c2)o1)N[N+](=O)[O-]	51.9%	12.6µM*	11.2µM*	?	7.94µM*	-0.8%
CCCCCCNC(=O)N[C@H](Cc1ccc(O)cc1)C(=O)NCCC[C@H]1CN2C(=NC[C@H]2CCC)N1CC1CCC1	-0.8%	i	.	?	0.4%	14.1µM*
CC(=O)Nc1ccc(N(C(=O)Cn2nnc3ccccc32)C(C(=O)NC2CCCC2)c2ccc(O)c(O)c2)cc1 (centres undefined)	-1.4%	-2.3%	-4.9%	7.94µM*	1.8%	4.3%
CC1=CC(=O)c2c(O)cccc2C1=O	?	?	.	8.91µM*	?	-8.2%
Nc1ccc2ccc3cccc[n+]3c2c1	-1.8%	.	0.1%	.	-14.1%	.
COc1cc(CCN)c(OC)c(OC)c1	.	.	.	.	.	3.3%[14.2 µM]
O=C1NC(=O)N(c2ccccc2)C(=O)/C1=C\C=C\c1ccccc1	-11.3%	-14.0%	?	3.98µM*	-1.9%	-2.2%
CN1C(CC(O)c2ccccc2)CCCC1CC(O)c1ccccc1 (centres undefined)	.	.	4.7%	.	-1.8%	.
O=c1cc(C(F)(F)F)c2cc3c4c(c2o1)CCCN4CCC3	-6.4%	i	.	-10.3%	6.1%	12.6µM*
